This note sets out measurements from PubChem BioAssay (NCATS).

Records with an inconclusive call do not appear. Calls of active or inactive are those of the source. Calls follow the shape of the dose curve; as a rule, active = well fitted activation curve with a large enough effect; inconclusive = small, poorly fitted or top-dose-only effect; inactive = no such curve, though single readings can be large or run the other way.

This assay is described as follows: qHTS for Activators of Parkin Expression: LOPAC Validation Assay (FLuc Reporter) (AID 720573). Particulars: Cell line, PRKN promoter firefly luciferase reporter, vehicle wells = 0, positive control = 100%; series mostly up to 46.1 µM. In outline:
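Neuronal cell line stably expressing FLuc/NLuc coincidence reporter under the Parkin promoter, 1,500 cells/well, dosed 24 h after seeding in 7-point series for 24 h at 37 C. FLuc luminescence read; normalized to DMSO and positive control (100%).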
In general terms: Quantitative high-throughput screening tests each substance at several concentrations.
Take `CN1C(=O)CCS(=O)(=O)C1c1ccc(Cl)cc1` (stereo not given): the molecule was called inactive.
In the case of `CCC1(c2ccc(N)cc2)CCC(=O)NC1=O` (stereo not given) it was “inactive”; in that of `O=c1[nH]oc2c1CCNC2`, “inactive”.
In the case of `O=C(O)CCCc1ccc(N(CCCl)CCCl)cc1` it was “inactive”; in that of `COc1ccc2c(c1OC)C(=O)O[C@H]2[C@@H]1c2cc3c(cc2CCN1C)OCO3`, “inactive”; in that of `C=C(C)[C@H]1CN[C@H](C(=O)O)[C@H]1CC(=O)O`, “inactive”.
In the case of `CC(C)(C)NCC(O)c1ccccc1Cl` (stereo not given), the molecule was classed as inactive.
In the case of `O=P1(N(CCCl)CCCl)NCCCO1` (stereo not given) it was “inactive”.
In the case of `O=C(CCCN1CCC2(CC1)C(=O)NCN2c1ccccc1)c1ccc(F)cc1` it was “inactive”; in that of `Cc1ncsc1CCCl`, “inactive”.
In the case of `CC(C)c1cccc(C(C)C)c1O` it was “inactive”.
On to `CCCCC/C=C\C/C=C\C/C=C\C/C=C\CCCC(=O)NCC(=O)O`, for which the molecule was classed as inactive.
In the case of `NCCc1ccc(O)cc1` it was “inactive”.
In the case of `CC(NC(C)(C)C)C(=O)c1cccc(Cl)c1` (stereo not given) it was “inactive”; in that of `CC(C)N(CCC(C(N)=O)(c1ccccc1)c1ccccn1)C(C)C` (stereo not given), “inactive”.
